IMPase Li cell = IMPase inhibition in cells with lithium potentiation; 210,000 compounds, 0.35% hits; CHO-M1 cells, IP1 TR-FRET (IP-One), carbachol + lithium; Potency, µM (doses to about 59.4 µM), for inactives: at the highest dose activity, negative = IMPase inhibition, hits mostly inhibitors; active = well fitted curve in the direction sought with a large enough effect; inconclusive = small, poorly fitted or top-dose-only effect, or another doubt; inactive = no such curve, though single readings can be large; an effect the other way counts as inactive or inconclusive;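 also: IP1 builds up when IMPase is blocked and the TR-FRET signal falls; potency is read from the fitted curve at half-maximal effect; plate controls were basal vehicle for no effect and high inhibitor control for full effect; nearly all actives have a fitted effect of over 50% in size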
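CHO-M1, 2000 cells/well, 16–30 h culture; cpd + low Li+, 30 min 37C; lysis with d2-IP1/Eu-anti-IP1 Ab, 10 min RT; TR-FRET 665/620 ratio and 620 channel; AC50 via Hill.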
HPGD inh = HPGD (human) dehydrogenase inhibition; P15428; purified HPGD, NADH fluorescence kinetic, PGE2 substrate; Potency, µM, without a hit: top-dose activity change, negative = inhibition, usual class: inhibitors; 150,000 compounds, 4.3% hits; also: potency is read from the fitted curve at half-maximal effect
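NADH formation kinetics: reaction with 30 uM PGE2 and 1 mM NAD+ (final), 20 nM enzyme, Tris-HCl pH 8 with Tween 20, after 15 min compound preincubation at room temperature. Fluorescence change, last versus first of five reads.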
ALDH1A1 block = inhibitors of human aldehyde dehydrogenase 1A1. 220,000 compounds, 7.3% hits. Potency, µM (highest dose often 75.3 µM), for inactives: at the highest dose activity, negative = inhibition, usual class: inhibitors. AID 1030. Purified ALDH1A1, NADH fluorescence, propionaldehyde substrate;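 also: potency is read from the fitted curve at half-maximal effect; plate controls were no enzyme wells and a reference inhibitor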
12-hLO inh = inhibitors of human 12-lipoxygenase (ALOX12); Potency, µM (highest dose often 57.1 µM), for the others: top-dose activity change, negative = inhibition, hits mostly inhibitors; purified 12-hLO, xylenol orange hydroperoxide absorbance; P18054; AID 1452; 150,000 compounds, 0.12% hits; active = well fitted curve in the direction sought with a large enough effect; inconclusive = small, poorly fitted or top-dose-only effect, or another doubt; inactive = no such curve, though single readings can be large; an effect the other way counts as inactive or inconclusive; also: potency is read from the fitted curve at half-maximal effect; nearly all actives have a fitted effect of over 55% in size
Target sequence (P18054 whole entry, looked up): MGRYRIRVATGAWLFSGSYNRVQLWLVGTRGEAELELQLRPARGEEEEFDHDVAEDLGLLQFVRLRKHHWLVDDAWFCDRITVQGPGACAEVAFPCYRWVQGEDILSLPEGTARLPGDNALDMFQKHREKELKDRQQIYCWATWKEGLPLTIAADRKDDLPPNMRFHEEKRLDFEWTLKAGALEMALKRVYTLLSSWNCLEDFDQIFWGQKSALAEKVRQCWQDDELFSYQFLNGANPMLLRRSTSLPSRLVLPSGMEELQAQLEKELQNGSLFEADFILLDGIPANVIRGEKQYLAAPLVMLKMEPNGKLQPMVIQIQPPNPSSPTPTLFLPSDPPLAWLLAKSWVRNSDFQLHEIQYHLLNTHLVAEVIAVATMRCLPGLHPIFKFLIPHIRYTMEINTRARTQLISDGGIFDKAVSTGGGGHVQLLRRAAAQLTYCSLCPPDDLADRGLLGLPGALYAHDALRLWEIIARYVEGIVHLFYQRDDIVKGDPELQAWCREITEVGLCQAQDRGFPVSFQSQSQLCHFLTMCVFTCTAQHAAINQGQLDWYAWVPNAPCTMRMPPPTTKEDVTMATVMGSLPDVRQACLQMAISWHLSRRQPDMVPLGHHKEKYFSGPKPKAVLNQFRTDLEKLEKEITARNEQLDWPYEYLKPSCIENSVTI
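Hydroperoxide formation by human 12-lipoxygenase from 40 uM arachidonic acid was followed colorimetrically via ferric-xylenol orange complex, using the 573/405 nm absorbance ratio. Enzyme concentration was 150 nM, with 30 min reaction at room temperature.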
IMPase inh = membrane-permeable compound that blocks inositol monophosphatase | P97697 | CHO-M1 cells, IP1 accumulation, HTRF TR-FRET ratio | inhibition (IP1 accumulation), % at 46.1 µM | 120,000 tested, under 10 active; active = well fitted curve in the direction sought with a large enough effect in the signal ratio, not every such curve was filed as active; inconclusive = small, poorly fitted or top-dose-only effect, or a change in a side signal; inactive = no such curve, though single readings can be large or run the other way; the % refers to the signal ratio;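 also: cells stimulated with carbachol in lithium chloride buffer; plate controls were DMSO basal wells for no effect and reference inhibitor wells for full effect; higher means more IMPase inhibition seen as more IP1 and lower FRET ratio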
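CHO-M1, 2000 cells/well, cultured 16–30 h; cpd up to 46 uM; carbachol (50 uM solution, stimulation buffer w/ 50 mM LiCl, pH 7.4), 30 min 37C; IP-One TR-FRET, 10 min RT; Ex 320/Em 665, 620; Hill-fit AC50.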
PNC assembly inh = inhibitors of perinucleolar compartment assembly | PC3M PTB-GFP, PNC prevalence imaging, 16 h; hits give low values | activity change (PNC), negative = inhibition, % at 10 µM | 140,000 compounds, 3.1% hits | AID 2417;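 active = readout at or below -70, meaning at least 70% loss of cells showing the perinucleolar compartment, a nuclear body marking cancer cells; inconclusive = readout between -30 and a set limit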;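 also: plate controls were DMSO wells for no effect and camptothecin positive control wells for full effect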
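Compounds are pinned in duplicate onto adhered PC3M cells stably expressing GFP-tagged PTB and incubated 16 h at 37 C. Cells are then fixed, nuclei stained with Hoechst, and PNC-positive cells counted.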
Active calls of the source: *; ? = inconclusive; . = no result given; [ ] = another dose, or the depositor's remark. Shown are actives, neighbours in structure and some others; about 11% of the full set was active somewhere. Unless noted, calls follow the shape of the dose curve; as a rule, active = well fitted inhibition curve with a large enough effect (not every such curve was filed as active); inconclusive = small, poorly fitted or top-dose-only effect, or another doubt; inactive = no such curve, though single readings can be large or run the other way. Unless noted, % is scaled to controls: 0 for no effect and ±100 for the full control effect.

SMILES	IMPase Li cell	HPGD inh	ALDH1A1 block	12-hLO inh	IMPase inh	PNC assembly inh
CCCCOc1ccc(C2c3c(oc4ccccc4c3=O)C(=O)N2c2nc(C)c(C(=O)OCC)s2)cc1OC (stereo not drawn)	.	.	.	.	-3	.
COCCNC(=O)CSc1cc(=O)n(C)c2cc(Cl)ccc12	?	.	3%	.	.	.
Cc1ccc(C2C(C#N)=C(N)Oc3c2c(=O)n(C)c(=O)n3C)cc1 (stereo not drawn)	3%[38.3 µM]	-4%	-1%	-3%	0	14
CCc1c(C)nc(Nc2nc(C)c3ccc(OC)cc3n2)[nH]c1=O	31%[38.3 µM]	-4%	2.2µM*	-3%	8	-27
CCCCNc1nc(C)nc2c1nc(-c1ccccc1)n2CCCN1CCCCC1C (stereo not drawn)	14%	?	?	1%	.	.
Cc1cccn2c(Nc3ccc4c(c3)OCCO4)c(-c3ccc(Br)o3)nc12	.	.	.	.	15	.
COc1ccc(-c2cnc(SCC(=O)Nc3ccc4c(c3)OCO4)n2Cc2ccco2)cc1	21%[38.3 µM]	-17%	11µM*	0%	20	?
Cc1ccc(Sc2ccc(NC(=O)c3ccc(S(C)(=O)=O)cc3Cl)cc2)cc1	14µM*	-13%	?	4%	?	17
COc1ccc(C(=O)NNC(=O)c2ccccc2[N+](=O)[O-])cc1	0%	1%	8%	-2%	.	-89*
O=C(Cc1ccccc1)Nc1nc2ccc(Cl)cc2c2nc(-c3ccco3)nn12	?	?	-19%	1%	?	.
Cc1ccc(C(=O)NC(=S)Nc2ccc(N3CCOCC3)cc2)c(C)c1	6%	.	32µM*	.	.	.
COc1c(Cl)cc(C(=O)NN)cc1Cl	3%	.	2.2µM*	.	.	.
CO[C@]1(C2=NCCN2)COc2ccccc2O1	4%	-4%	-6%	-8%	-7	.
N#C[C@H](c1ccccc1)N1CCCN([C@@H](C#N)c2ccccc2)C1c1ccccc1O (stereo partly drawn)	-5%	-1%	2%[13.5 µM]	0%[11.4 µM]	.	.
Cc1cccc(N(CC(=O)NCCSCc2ccc(Cl)cc2)S(C)(=O)=O)c1C	.	.	.	.	-6	.
COc1ccc(-c2c(N)nnc3c2[nH]c2ccccc23)cc1OC	.	.	-7%	-5%	-7	13
O=C(O)c1cc(S(=O)(=O)Nc2cccc(F)c2)ccc1Cl	.	-10%	7%	-4%	.	.
CN(C)c1ccc(/C=C/C(O)=C2/C(=O)N(C)C3(C)CC2c2ccccc2O3)cc1 (stereo not drawn)	22%[38.3 µM]	-18%	20µM*	6%	-3	-29
COCCNCC(=O)NC12CC3CC(CC(C3)C1)C2	-2%[38.3 µM]	-7%	-1%	7%	0	27
O=C(CCN1CCC(c2ccc(Cl)s2)=N1)c1ccc(Cl)s1	.	.	3.2µM*	.	.	.
COc1ccc(CCNC(=O)CCCn2c(SCC#N)nc3ccccc3c2=O)cc1OC	9%[38.3 µM]	-6%	-6%	-6%	2	-5
CC(C)Cn1c(=O)c(-[n+]2ccccc2)c([O-])c2ccccc21	-8%	.	2.8µM*	.	.	.
Cn1cccc1C(=O)N1CCC2(CCCN(C(=O)Nc3ccccc3)C2)CC1	9%	-2%	-5%	2%	.	.
CCOC(=O)NCC(C#CCN(CC)CC)N(CC)CC (stereo not drawn)	-5%	-1%	0%	-1%	7	-93*
Cc1ccccc1OCC(=O)Nc1ccc2c(c1)C(=O)c1ccccc1C2=O	?	-15%	18µM*	-4%	.	44
SMILES	IMPase Li cell	HPGD inh	ALDH1A1 block	12-hLO inh	IMPase inh	PNC assembly inh
Cc1ccc(CO)cc1	-1%	-16%	-1%	-1%	.	.
CCSc1nnc(NC(=O)c2c(-c3ccccc3Cl)noc2C)s1	-3%[38.3 µM]	-26%	11µM*	5%	2	-16
CCCSc1nc2sc3c(c2c(=O)n1-c1ccccc1)CCC(C)C3 (stereo not drawn)	.	.	.	.	-1	.
CCCc1cc(COC)c(C#N)c(=O)[nH]1	-4%	?	?	-2%[11.4 µM]	.	.
Cc1ccc(S(=O)(=O)NNc2nc3ccccc3nc2C(F)(F)F)cc1	2%[38.3 µM]	3.2µM*	7.1µM*	?	0	-7
O=C(Nc1ccccc1Cl)c1cc(S(=O)(=O)N2CCCC(C(=O)O)C2)ccc1F (stereo not drawn)	-28%[38.3 µM]	-23%	22µM*	-5%	9	?
CN(C)C(=O)COC(=O)c1ccccc1Nc1ccc(SC(F)F)cc1	14%	?	?	-12%	-1	-105*
O=C(/C=C/c1ccc[nH]1)c1ccc(F)cc1	6%	.	-18%	.	.	.
COc1ccccc1CNC(=O)C1CCC1	1%	14µM*	-5%	-1%	.	47
CC1CN(c2oc(COc3ccc(Cl)cc3Cl)nc2C#N)CC(C)O1 (stereo not drawn)	16%	?	5%	-10%	3	-100*
Cc1c(N2C(=O)/C(=C\C3CC=CCC3)SC2=S)c(=O)n(-c2ccccc2)n1C (stereo not drawn)	25%	.	1.3µM*	.	.	.
O=[N+]([O-])c1ccc(Cl)cc1N1CCCCC1	5%	.	18µM*	.	.	.
CC1N/C(=C\C(=O)c2ccccc2)N(O)C1(C)C (stereo not drawn)	-5%[38.3 µM]	14µM*	-3%	-4%	-9	23
COc1ccc(-c2csc(-c3cc4ccccc4oc3=N)n2)cc1	-9%	-19%	?	-3%	-6	-93*
COCCCN=C1NN=C(c2cc(C)n(Cc3ccco3)c2C)CS1	13%	-10%	-11%	-6%	.	-108*
Nc1ccc(N=Nc2ccccc2)c(N)c1	17%	-12%	?	-9%	.	.
CCN(CC)C(=O)c1cc2cc([N+](=O)[O-])ccc2s1	5%[38.3 µM]	28µM*	-5%	2%	-4	-10
CN(C)S(=O)(=O)N(CC(=O)NCCSCc1cccc(Cl)c1)c1ccccc1	.	.	.	.	2	.
CC1(C)N=C(N)N=C(N)N1c1cccc(CSc2ccccc2)c1	19%	-6%	5%[13.5 µM]	8%[11.4 µM]	.	.
O=S(=O)(c1ccc(Cl)cc1)N1c2ccccc2Oc2nc3ccccc3nc21	13%	-13%	25µM*	-3%	7	-24

Bioassay records: PubChem BioAssay, National Center for Advancing Translational Sciences (NCATS)
